# LMP1 NFkB inh: Epstein-Barr LMP1 NF-kappaB reporter inhibition. LMP1-induced NF-kappaB luciferase reporter cells, luminescence. inhibition, % at 12.5 µM. 350,000 compounds, 0.69% hits. AID 504558; in the data active means inhibition above about 41%;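 further: 0% = neutral control wells and 100% = reference inhibitor control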
# HIF-2a block: inhibitors of HIF-2a | inhibition, % at 18.8 µM | 360,000 compounds, 0.72% hits | 786-0 RCC cells HIF-2a reporter, luciferase luminescence, overnight;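 active means inhibition of the luminescence signal of 40% or more relative to plate controls, in a single-dose primary screen at 18.75 µM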
# Shn3 3UTR inh: Schnurri-3 reporter inhibition in Clone20 osteoblasts; Clone20 osteoblast Shn3 3'UTR firefly luciferase, 24 h; inhibition, % at 12.5 µM; 360,000 compounds, 0.52% hits;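 active means mean inhibition of at least 75% with every replicate also reaching 75%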;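 further: 0% = median of neutral control wells and 100% = pilot-screen positive control compound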
# TROY signal inh: inhibitors of TROY-dependent NF-kB signaling. Q293 LMP1-TROYcd NF-kB luciferase reporter, 4 h. inhibition, % at 10 µM. 360,000 compounds, 0.98% hits;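 active means compounds whose plate-normalised and pattern-corrected inhibition of the luciferase reporter signal at the single screening dose is 50% or more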
# TRPM1 prom inh: MITF TRPM1 promoter inhibition in SK-MEL-5 cells. SK-MEL-5 TRPM1 promoter luciferase, 24 h. inhibition, % at 12.5 µM. 330,000 compounds, 0.83% hits;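 active means mean inhibition across replicates of 60% or more, whatever share of single replicates reaches that level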
# TWEAK-Fn14 inh: blocks TWEAK-Fn14 interaction in a reporter cell assay; inhibition, % at 10 µM; TWEAK-stimulated Fn14 reporter cells, luciferase luminescence, 8 h; 360,000 compounds, 2% hits; in the data active means inhibition above about 50%
# * = called active by the depositor; ? = inconclusive; . = no result given. An excerpt weighted towards active compounds, which were near 3.4% of everything screened.
SMILES,LMP1 NFkB inh,HIF-2a block,Shn3 3UTR inh,TROY signal inh,TRPM1 prom inh,TWEAK-Fn14 inh
Cc1ccc(C(=O)NCCCNC(=O)c2ccco2)cc1,-3,3,-10,-5,-7,0
O=C(CCc1ccccc1)NC1(Cc2ccccc2)CCN(CCc2cccs2)C1=O (stereo not drawn),2,6,-21,-16,2,20
Cc1cc(NC(=O)NC2CC(=O)N(c3ccc4c(c3)OCCO4)C2)no1 (stereo not drawn),-8,13,-10,6,-2,11
CC1(C)CCc2cc(-c3ccnc(=S)[nH]3)ccc2O1,-25,-74,-59,50,-19,62*
CC(O)(c1cccc(F)c1)c1nc(/C=C/c2ccccc2)cs1 (stereo not drawn),.,-19,-8,-8,.,21
O=C(O)CCC(=O)Nc1ccc(C(=O)OC2CCCCC2)cc1,-2,52*,4,-5,7,42
Cc1ccc(NC(=O)C2CCN(S(=O)(=O)c3ccc4c(c3)NC(=O)C(C)S4)CC2)cc1C (stereo not drawn),10,-14,88*,21,10,30
O=S1(=O)CC(N2CCCCC2)C(N2CCCCC2)C1 (stereo not drawn),51*,14,7,-1,14,-15
NC(=O)c1ccsc1NC(=O)COC(=O)Cc1cccc2ccccc12,21,2,79,61*,22,55*
O=C(/C=C\Nc1cccc(F)c1)c1cccs1,-50,-229,-77,-56,-31,10
O=C(N/N=C/c1ccccn1)c1ccc(Cl)c(Cl)c1,-2,-66,20,-1,58,-72
OC1(c2cccc(C(F)(F)F)c2)CCN(c2ncnc3c2[nH]c2ccc(F)cc23)CC1,44*,1,89*,77*,34,98*
COc1ccc(NC(=O)c2cc(C3CCCCN3C(=O)C3CCCCC3)on2)c(C)c1 (stereo not drawn),.,10,-4,-5,.,-11
C#CCNC(=O)C[C@@H]1C[C@@]2(C(=O)OC)CC(C)(C)CC=C2N(CCc2ccc(OC)c(OC)c2)C1=O,.,0,.,.,.,.
CCN1CCN(Cc2ccc(NC(=O)c3cc(NC(=O)c4nccnc4N)cc(OC)c3)cc2C(F)(F)F)CC1,1,-21,-38,19,73*,8
CN(CC(=O)Nc1ccccc1Cl)C(=O)c1cccc(S(=O)(=O)N2CCN(Cc3ccccc3)CC2)c1,23,9,83,8,9,15
O=C(c1cccc(S(=O)(=O)N2CCN(c3ccc(F)cc3)CC2)c1)N1CCCC(C(F)(F)F)C1 (stereo not drawn),25,10,92*,22,21,21
COc1ccc(C2SCCN2C(=O)c2ccc([N+](=O)[O-])cc2)cc1 (stereo not drawn),42*,3,2,-4,-6,-15
O=C(CSc1nnc2c(n1)[nH]c1ccccc12)N1CCCCC1,-2,14,1,12,-5,65*
Cn1c(NCC(O)CO)nc2c1c(=O)n(Cc1ccc(Cl)c(Cl)c1)c(=O)n2C (stereo not drawn),-3,16,10,5,-1,10
COc1ncc(-c2c(-c3ccccc3OC)sc3ccccc23)cn1,.,-4,.,-26,.,-14
CC1=NN(c2ccccc2)C(=O)/C1=C/C=C/c1ccccc1,0,68*,?,27,69*,95*
O=C(CCCN1C(=O)/C(=C/c2ccc3c(c2)OCO3)SC1=S)Nc1ccc(C(=O)O)cc1,10,69*,22,19,20,6
Cc1cc(NC(=O)Cn2cc([N+](=O)[O-])cn2)no1,-8,2,-2,88*,2,-4
C(=N\n1cnnc1)/c1cn(Cc2ccccc2)c2ccccc12,5,24,14,-3,23,12
SMILES,LMP1 NFkB inh,HIF-2a block,Shn3 3UTR inh,TROY signal inh,TRPM1 prom inh,TWEAK-Fn14 inh
Cc1cc(C)cc(NC(=O)CCCCCN2C(=O)[C@@H]3Cc4ccccc4CN3C2=O)c1,2,-1,-1,-6,0,55*
CCOc1ccc(OCCn2c(S(=O)(=O)O)nc3c(N)ncnc32)cc1,1,-4,7,0,-3,9
COc1ccc(CNC(=O)C2CCCN2C)cc1OC (stereo not drawn),-12,10,11,12,12,-10
CC1(C)CC(NC(=O)c2ccc(Cl)c(S(=O)(=O)N(Cc3ccccc3)c3ccccc3)c2)CC(C)(C)N1,-25,1,-4,16,92*,-4
COc1ccc(Cl)cc1NC(=O)c1cccc([N+](=O)[O-])c1O,7,-55,8,56*,-5,16
Cc1nc([N+](=O)[O-])c(N2CCN(Cc3ccccc3)CC2)n1Cc1ccccc1,-5,25,1,10,8,-10
Cc1cc(C)c(OCC(=O)OC(C)C(=O)NCc2ccccc2)c(C)c1 (stereo not drawn),2,19,-4,8,8,0
O=C(N/N=C/c1ccc2nccnc2c1)c1ccc(Br)cc1,.,2,-3,-30,.,-30
Cc1cc(C2=NNC(=NC3CC3)SC2)c(C)n1Cc1ccco1,79*,80*,38,16,91*,61*
COc1cc(CN2CCC(C(=O)NC(c3ccc(F)cc3)c3ccc4ccccc4n3)CC2)cc(OC)c1 (stereo not drawn),.,-44,-9,-22,.,-4
C[C@@H]1O[C@@H]1P(=O)(O)O,75*,-2,9,-3,-3,-3
Cc1cccc2cc(C#N)c(N3CCOCC3)nc12,4,6,4,-18,-3,54*
COCC1CCN(C(=O)c2cc(COc3ccc4ncccc4c3)on2)CC1,5,4,86*,29,-1,47
Cc1ccc2nc(NC(=O)c3ccc(-c4nc5ccccc5s4)s3)sc2c1,-62,-28,-15,-10,13,49
COc1ccc(/C=C2\C(=O)N(c3c(Cl)cc(Cl)cc3Cl)N=C2NC(=O)c2cccc([N+](=O)[O-])c2)cc1,2,45*,63,-11,20,44
CCCCCc1cc(=O)oc2c(C(CCN3CCCC(C)C3)c3ccc(OC)cc3)c(OC)cc(OC)c12 (stereo not drawn),13,7,28,16,47,-12
COC(=O)c1c(-c2cccc3ccccc23)csc1NC(=O)Cc1ccc(OC)c(OC)c1,2,15,87*,40,17,75*
Cc1nc2c(-c3ccccc3)c(C)nn2c(N)c1-c1ccccc1,-56,-256,-2,10,-86,-18
CCSC(=O)N=Nc1ccc(O)cc1,-2,6,16,-12,8,9
Cc1ccc(C)c(N2CCN(C(=O)Cn3cccc3)CC2)c1,8,13,8,12,3,5
O=C1/C(=C/c2cccnc2)SC(=S)N1Cc1ccco1,43*,-1,-13,-2,10,11
Cc1cccc(NC(=O)CSc2nc3c([nH]c4ccccc43)c(=O)n2C)c1,-67,23,25,-3,.,14

# Screening data (PubChem BioAssay)
